ALDH1A1 block: qHTS Assay for Inhibitors of Aldehyde Dehydrogenase 1 (ALDH1A1); Potency, µM (doses to about 75.3 µM), without a hit: top-dose activity, negative = inhibition, hits mostly inhibitors; actives 7.3% (n = 220,000); Aldehyde dehydrogenase 1A1 (Homo sapiens), P00352; Purified ALDH1A1, NADH fluorescence, propionaldehyde substrate; active = well fitted inhibition curve with a large enough effect, not every such curve was filed as active; inconclusive = small, poorly fitted or top-dose-only effect, or another doubt; inactive = no such curve, though single readings can be large or run the other way;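 also: plate controls were no enzyme wells and a reference inhibitor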
Target sequence (P00352 whole entry, looked up): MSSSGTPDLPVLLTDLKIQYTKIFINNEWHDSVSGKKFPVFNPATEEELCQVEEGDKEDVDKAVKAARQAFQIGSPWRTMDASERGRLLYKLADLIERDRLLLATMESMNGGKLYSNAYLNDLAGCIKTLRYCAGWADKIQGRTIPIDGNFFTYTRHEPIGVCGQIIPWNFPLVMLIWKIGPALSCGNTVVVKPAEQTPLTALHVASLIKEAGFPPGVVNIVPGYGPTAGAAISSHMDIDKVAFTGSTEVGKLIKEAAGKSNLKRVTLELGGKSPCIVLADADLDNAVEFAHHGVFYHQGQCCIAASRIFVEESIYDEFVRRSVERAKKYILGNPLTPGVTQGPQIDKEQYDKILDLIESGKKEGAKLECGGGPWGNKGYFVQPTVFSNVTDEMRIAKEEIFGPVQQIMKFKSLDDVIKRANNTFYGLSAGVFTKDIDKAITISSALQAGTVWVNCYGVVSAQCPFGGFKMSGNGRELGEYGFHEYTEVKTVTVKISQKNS
Lamin A splicing: qHTS Assay for Modulators of Lamin A Splicing; HeLa LMNA splicing GFP/RFP minigene ratio, 48 h; Potency, µM (series often up to 46.1 µM), without a hit: top-dose ratio change, negative = inhibition, hits mostly inhibitors; actives 0.01% (n = 200,000); active = well fitted inhibition curve with a large enough effect in the signal ratio, with a control signal flat, not every such curve was filed as active; inconclusive = small, poorly fitted or top-dose-only effect, or effect the other way, or a change in a side signal; the % refers to the signal ratio; also: % is scaled to controls: 0 for no effect and ±100 for the full control effect
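S3 HeLa stable clones carrying a lamin A-EGFP splicing minigene plus DsRed2 were seeded at 600 cells/well in Opti-MEM with 2% FBS, pin-dosed and incubated 48 h at 37°C. Acumen cytometry (488 nm) gave the GFP/RFP total-intensity ratio.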
HPGD inh: qHTS Assay for Inhibitors of HPGD (15-Hydroxyprostaglandin Dehydrogenase) | AID 894, 2007 | purified HPGD, NADH fluorescence kinetic, PGE2 substrate | Potency, µM, inactives show at the highest dose activity change, negative = inhibition, most hits filed as inhibitors | 15-hydroxyprostaglandin dehydrogenase [NAD(+)] (Homo sapiens), P15428 | actives 4.3% (n = 150,000); active = well fitted inhibition curve with a large enough effect, not every such curve was filed as active; inconclusive = small, poorly fitted or top-dose-only effect, or another doubt; inactive = no such curve, though single readings can be large or run the other way; also: % is scaled to controls: 0 for no effect and ±100 for the full control effect
Target sequence (P15428 whole entry, looked up): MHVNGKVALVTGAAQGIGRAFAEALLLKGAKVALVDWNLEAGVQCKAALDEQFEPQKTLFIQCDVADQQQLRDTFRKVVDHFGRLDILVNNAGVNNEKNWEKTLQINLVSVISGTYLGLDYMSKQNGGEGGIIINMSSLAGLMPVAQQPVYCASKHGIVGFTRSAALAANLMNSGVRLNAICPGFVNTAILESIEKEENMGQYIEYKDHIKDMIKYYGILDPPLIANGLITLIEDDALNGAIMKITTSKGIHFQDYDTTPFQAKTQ
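20 nM HPGD preincubated 15 min at room temperature with compound in 50 mM Tris-HCl pH 8, 0.01% Tween 20. Started with 1 mM NAD+ and 30 uM prostaglandin E2; NADH fluorescence (360/450 nm) read 5 times over 30-s intervals, last minus first.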
HTT aggregate: qHTS Multiplex Assay to Identify Dual Action Probes in a Cell Model of Huntington: Aggregate Formation (GFP) | PC12 HttQ103-GFP aggregates, Acumen cytometry, 40 h | Potency, µM (doses to about 46.1 µM), for the others: at the top dose activity change, negative = inhibition, most hits filed as inhibitors | actives 1.1% (n = 220,000) | AID 1688, 2009; also: % is scaled to controls: 0 for no effect and ±100 for the full control effect; nearly all actives have a fitted effect of over 60% in size
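Quantitative HTS on tebufenozide-induced (100 nM) PC12 cells stably expressing polyQ103 Huntingtin exon 1–GFP. Reduction of bright GFP aggregates, detected by laser scanning cytometry after lysis, identified actives across the titration.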
Luc counter: Counterscreen for Luciferase (Kinase-Glo TM) Inhibition. Luciferin 4-monooxygenase (Photuris pensylvanica), Q27757. Kinase-Glo luciferase, ATP luminescence, 8 min. Potency, µM (highest dose often 38.3 µM), without a hit: at the highest dose activity change, negative = inhibition, most hits filed as inhibitors. actives 0.28% (n = 200,000). AID 1379, 2008; also: % is scaled to controls: 0 for no effect and ±100 for the full control effect; nearly all actives have a fitted effect of over 60% in size
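Substrate mix (final 50 mM imidazole pH 7.2, 50 mM KCl, 7 mM MgCl2, 10 uM ATP, 0.01% Tween 20, 0.05% BSA) plus pin-tool compound, then Kinase-Glo detection mix; 8 min ambient, luminescence read.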
HTT cytoprotect: qHTS Multiplex Assay to Identify Dual Action Probes in a Cell Model of Huntington: Cytoprotection (ATP); PC12 HTT-Q103 induced, cytoprotection, ATP luminescence, 40 h; Potency, µM (highest dose often 56.4 µM), for the others: cytoprotection (ATP increase), actives largely listed as activators; actives 0.14% (n = 230,000); AID 1471, 2008; also: % of control where 0% means no effect; nearly all actives have a fitted effect of over 45% in size
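Compounds added alongside 100 nM tebufenozide, which induces toxic Q103 huntingtin exon 1-GFP in stable PC12 cells; surviving cells quantified by luminescent ATP measurement. Medium: phenol red-free DMEM, 5% equine and 5% calf serum.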
Starred values were filed as active, the others as inactive; ? = inconclusive; · = not tested or not shown; [ ] = another dose, or the depositor's remark. Sampled rows, rich in hits. Any-hit rate of the full collection: about 9%. Unless noted, calls follow the shape of the dose curve; as a rule, active = well fitted curve in the direction sought with a large enough effect; inconclusive = small, poorly fitted or top-dose-only effect, or another doubt; inactive = no such curve, though single readings can be large; an effect the other way counts as inactive or inconclusive. Potency is read from the fitted curve at half-maximal effect.

SMILES | ALDH1A1 block | Lamin A splicing | HPGD inh | HTT aggregate | Luc counter | HTT cytoprotect
CCOc1ccc(N(C(=O)Cn2nnc3ccccc32)C(C(=O)NC(C)(C)CC)c2cccn2C)cc1 (configuration not stated) | 0% | -9% | -8% | -6% | 2% | 25%[10 µM]
CCC1(C)CC2(CCCN(CCC(=O)c3ccccc3)C2)CCO1 (configuration not stated) | 0.71µM* | -33%[9.22 µM] | · | -1% | 4% | 1%
Cc1ccccc1NC(=O)c1cc(C(=O)c2cc(Cl)ccc2O)cn(-c2ccccc2C)c1=O | -3% | ? | 10µM* | 16µM* | 0% | 34%[10 µM]
COc1ccc(NS(=O)(=O)c2cccc(C(=O)NNC(=O)c3cc(C)oc3C)c2)cc1 | -5% | -5% | -7% | 5% | -1% | 4%[10 µM]
Cn1cc(-c2ccccc2C(N)=O)c(=O)c2ccccc21 | -2% | 22%[46 µM] | · | -7% | -2% | 3%[10 µM]
COc1ccc(C(C)=O)cc1COC(=O)c1cc(C)oc1C | 18µM* | -1% | -9% | -15% | 2% | -14%[0.074 µM]
Cc1cccc(/C(N)=N/OC(=O)CCCN2C(=O)c3ccccc3C2=O)c1 | 0% | 10% | -24% | 0% | -6% | 2%
Cc1c(CC(C)(C)C(=O)O)n(Cc2ccc(Cl)cc2)c2ccc(F)cc12 | -3% | · | ? | · | 0% | -2%
CC1CC(=O)Nc2ccccc2N1C(=O)Nc1ccc(F)cc1F (configuration not stated) | · | · | · | -20%[9.22 µM] | · | 13%[10 µM]
CC(C)C(=O)N1CCN(c2ccc([N+](=O)[O-])cc2Cl)CC1 | 14µM* | ? | -8% | 5% | 2% | 6%[10 µM]
O=c1cc(CSc2nnc(-c3ccccc3)o2)c2ccccc2[nH]1 | 3% | -2% | 7.9µM* | -1% | 0% | -15%
COc1ccc(/C=C(\C#N)C(=O)Nc2cc(S(=O)(=O)N3CCOCC3)ccc2N2CCCC2)cc1 | 10µM* | 6% | 13µM* | 0% | 4% | -18%[10 µM]
Cc1ccc(-c2nc(C)c(CCNC(=O)C(=O)Nc3ccc4c(c3)OCO4)s2)cc1 | · | 14%[46 µM] | · | · | · | ·
O=C(Nc1ccccc1)c1ccc(N2CCN(c3ccccc3)CC2)c(S(=O)(=O)N2CCOCC2)c1 | ? | -7% | ? | 4%[9.22 µM] | 2% | -25%
O=C1/C(=N/n2cnnc2)c2ccccc2N1Cc1ccccc1 | 0.089µM* | 21% | -19% | 2% | 5% | -20%
Cc1ccc(NC(=O)c2cccs2)cc1NC(=O)c1cccnc1 | -14% | ? | · | ? | 4% | -10%[10 µM]
CCOc1cc(S(=O)(=O)NC2CC2)c(OCC)cc1-n1cnnn1 | ? | 2% | ? | 2% | -3% | 12%
CCOc1ccc(Nc2nc(Cc3nnc(SCC(=O)c4ccc(C)c(C)c4)o3)cs2)cc1 | 12% | ? | -10% | 10µM* | -4% | -16%
CCCCCCCCCCCCCC[N+](C)(C)C | · | · | · | 16µM* | · | -107%
CCCCS(=O)(=O)/C=C\C=C/S(=O)(=O)CCCC | 4µM* | ? | 25µM* | ? | 12% | -97%[10 µM]
CC1CCc2cc(F)cc3c(O)c(C(=O)NCc4ccco4)c(=O)n1c23 (configuration not stated) | -12% | -6% | -15% | -8% | 1% | -12%
O=C(CSc1nnc(-c2ccccc2)n1-c1ccc(Cl)cc1)N/N=C/c1ccccc1C(=O)O | · | · | · | 0%[9.22 µM] | · | 6%[10 µM]
COC(=O)c1ccc(NC(=O)CNCc2ccncc2)cc1 | 22µM* | -6% | 0% | -3% | 3% | 12%[10 µM]
COc1ccc(CCNC(=O)C(=O)NCCOc2ccccc2Cl)cc1OC | ? | -9% | -8% | 6% | -2% | 22%[10 µM]
CSc1nc(-c2ccco2)nn1C(=O)c1cccs1 | ? | 4% | ? | 4% | -5% | 6%
SMILES | ALDH1A1 block | Lamin A splicing | HPGD inh | HTT aggregate | Luc counter | HTT cytoprotect
N=C1/C(=C\c2ccc(SCc3ccco3)o2)C(=O)N=C2SC=NN12 | 7.9µM* | 8% | 25µM* | -6% | -7% | -61%
O=C(Nc1nc(-c2ccccc2)cs1)C1c2ccccc2Oc2ccccc21 | 1.8µM* | 9% | -14% | 0% | 2% | -22%[10 µM]
Nc1c2c(nc3ccccc13)N(c1ccccc1)CC2 | ? | ? | ? | -5% | 1% | -9%[10 µM]
O=C(Cc1cccs1)N/N=C/C=C/c1ccco1 | 4µM* | 2% | ? | 6% | -1% | ·
O=C(CSc1nc2ncc(Br)cc2[nH]1)c1ccc([N+](=O)[O-])cc1 | ? | -3% | 8.9µM* | -14% | 0% | -15%[10 µM]
CC(=O)Nc1c(C(=O)N2CCOCC2)cnn1-c1ccc(C)c(C)c1 | 8% | 1% | -4% | 0% | -4% | -5%
CC(=O)Nc1ccc(Oc2ccc(-c3noc(C)n3)cc2)cc1 | -5% | ? | 7.9µM* | ? | -4% | -19%
Cc1ccccc1Nc1nc(N)nc(COC(=O)CCS(=O)(=O)c2ccccc2)n1 | ? | 12% | -12% | 8% | -11% | -17%
O=C(/C=C/c1ccc(O)c(O)c1)OCCc1ccccc1 | ? | ? | ? | · | -4% | ·
Cc1ccc(NC(=O)C2CCC(=O)N2)cc1C (configuration not stated) | 0% | -12% | -19% | -11% | 3% | 15%[10 µM]
O=C(Nc1ccc(F)cc1)C1CCN(c2nnnn2-c2ccccc2)CC1 | 14µM* | -6% | -8% | 18% | 0% | -21%[10 µM]
COc1ccc(NC(=O)Nc2nnc(-c3ccncc3)s2)cc1 | -11% | -18%[46 µM] | · | 20µM* | 3% | -23%
COc1cccc(=O)c2c(C)n(CC(=O)c3ccccc3)c(C)c12 | ? | -3%[46 µM] | · | -1%[9.22 µM] | -1% | -6%[10 µM]
O=C(CCCC(=O)N1CCc2ccccc21)N1CCc2ccccc21 | 10% | 3% | -8% | 0% | 13% | -7%
Cc1ccc([N+](=O)[O-])cc1NC(=S)NC(=O)CC(C)(C)C | -14% | 22% | 16µM* | -12% | -2% | 7%
COc1cccc(/C=N/Nc2ccc(C(=O)O)cc2)c1O | 11% | 13%[46 µM] | · | 31% | 8.9µM* | -125%
Cc1ccsc1C=C1C(=O)c2ccccc2C1=O | ? | 27% | -12% | -2% | ? | -8%

Assay outcomes from PubChem BioAssay.
